# PubChem BioAssay AID1209 (Sanford-Burnham Center for Chemical Genomics, 2008)
# The whole screen tested about 190,000 compounds, of which about 810 (0.43%) were called active. The full list was thinned out, with actives kept by preference. Unmarked numbers belong to inactive results. No stated cut-off is given here; in the data, active means inhibition above about 50%; inactive means the rest.
# Target: Mannose-6-phosphate isomerase (Homo sapiens) (UniProt P34949)
# Assay: MPI enzyme activity inhibition – biochemical, fluorescence intensity, coupled assay, primary screen (AID 1209);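 further: plate controls were DMSO vehicle for no effect and wells lacking substrate for full effect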
# Details: purified PMI enzyme, at 20 µM, stronger effect = higher value
# Chain of Mannose-6-phosphate isomerase (Homo sapiens) (P34949 whole entry, looked up): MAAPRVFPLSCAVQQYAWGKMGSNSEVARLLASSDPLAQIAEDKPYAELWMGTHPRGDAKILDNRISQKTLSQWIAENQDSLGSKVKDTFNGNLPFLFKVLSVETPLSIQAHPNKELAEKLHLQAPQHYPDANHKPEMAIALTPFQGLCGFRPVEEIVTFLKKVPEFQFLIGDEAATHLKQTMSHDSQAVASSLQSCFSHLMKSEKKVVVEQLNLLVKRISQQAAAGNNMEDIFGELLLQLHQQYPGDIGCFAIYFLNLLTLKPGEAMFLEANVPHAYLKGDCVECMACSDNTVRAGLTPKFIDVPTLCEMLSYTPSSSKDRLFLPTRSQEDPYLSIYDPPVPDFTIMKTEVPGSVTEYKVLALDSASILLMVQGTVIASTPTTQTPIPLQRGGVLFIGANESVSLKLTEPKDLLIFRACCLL
row,SMILES,inhibition
1,O=C(O)c1cc2c(ccc3ccccc32)o1,4.1%
2,Cc1cc(C(=O)N/N=C/c2ccc(O)c([N+](=O)[O-])c2)n[nH]1,-7.3%
3,CCC(=O)NC(=S)Nc1ccc(NC(=O)COc2ccc(Cl)cc2Cl)cc1,5.1%
4,COc1ccccc1-n1c(SCc2cc(=O)oc3cc(O)ccc23)nc2ccccc2c1=O,8.3%
5,COC(=O)c1ccc(Sc2ccc(Cl)cc2)c(N)c1,9.3%
6,CC1(C)c2ssc(=S)c2-c2ccccc2N1C(=O)CSC1=NCCS1,14.3%
7,C/C(=C\C(=O)c1cccnc1)Nc1ccc(C(=O)O)cc1,81% (active)
8,COc1ccc(OC)c(NC2c3ccccc3C(=O)N2c2cccnc2)c1 (stereo unspecified),-11.1%
9,Fc1ccc(C2=Nn3c(Cc4ccccc4)nnc3SC2)cc1,11.2%
10,COc1ccc(C(=O)NCC(=O)OCC(=O)N2CC(C)CC(C)C2)cc1 (stereo unspecified),8.6%
11,Nn1cnnc1N/N=C\c1ccc(-c2ccccc2[N+](=O)[O-])o1,82.5% (active)
12,Cn1c(-c2cccc(Br)c2)n[nH]c1=O,-8.4%
13,Oc1c(CN2CCc3ccccc3C2)cc(Cl)c2cccnc12,40%
14,COc1ccc(Nc2nc3[nH]c(=O)cc(O)c3s2)cc1,50.2% (active)
15,Cc1sc2nc(CSc3ccccc3)nc(N3CCC(C(N)=O)CC3)c2c1C,13.3%
16,COc1ccc(C(=O)OCC[N+]2(C)CCCCC2)cc1,4.5%
17,Oc1c(Br)cc(Br)cc1C=NCc1ccc(F)cc1,-4.2%
18,COc1ccc(C(=O)N/N=C(/C)c2cccc(NC(=O)C(F)(F)F)c2)cc1,0.4%
19,CCCCNC(=O)CSc1nc2ccccc2n1S(=O)(=O)c1ccc(Cl)cc1,-2.1%
20,Cc1ccc(Nc2nc3ccccc3s2)cc1,-5.9%
21,O=C(NCc1ccccc1)c1cccc(OCC(=O)N2CCN(C(=O)c3ccco3)CC2)c1,2%
22,CCOC(=O)c1c(Cc2ccccc2)c[nH]c1C,-17.6%

row,SMILES,inhibition
1,COc1nc(N2CCCCCC2)nc(N2CCCCCC2)n1,2.3%
2,Oc1cccc(/C=N/NC(=S)NCCN2CCOCC2)c1O,66.9% (active)
3,CCCOc1ccc(C2/C(=C(/O)c3ccc(F)cc3)C(=O)C(=O)N2CCCN(C)C)cc1 (stereo unspecified),16.2%
4,CCOC(=O)c1c(NC(=O)CN(C)C)sc(C(=O)N(CC)CC)c1C,8.3%
5,O=C(CN1CCN(Cc2ccccc2)CC1)Nc1ccc(-n2cnnn2)cc1,-1.5%
6,O=c1c2sc(-c3ccccc3)cc2nc2n1CCC2,-4.9%
7,Cc1occc1C(=O)NNC(=O)C1CCCCC1,20.4%
8,Cc1sc2ccc3sccc3c2[n+]1C,-21.2%
9,Oc1ccc(C=Nc2ccc3ncccc3c2)c(O)c1,68.4% (active)
10,COc1ccc(NC(C)C(=O)N/N=C/c2cc(Br)ccc2OC)cc1 (stereo unspecified),11.5%
11,COc1cc2c(cc1OC)C1=C(C#N)CN(CC(=O)O)CN1CC2,70.5% (active)
12,CCC(C)(C(=O)NC1CCCCC1)N(Cc1ccco1)C(=O)CC1NC(=O)NC1=O (stereo unspecified),8.4%
13,CC(=O)Nc1c(O)nc(SCC(=O)Nc2sc3c(c2C#N)CCCCCC3)[nH]c1=O,1.2%
14,CC(C)(C)C1=CC(=O)C(=O)C(C(C)(C)C)=C1,61.2% (active)
15,O=[N+]([O-])c1nn(-c2ccc3c(c2)OCCO3)n(O)c1=NC1CCCCC1,6%
16,CCC(C)(C)NC(=O)CN(Cc1ccc2c(c1)OCO2)C(=O)CCC(=O)Nc1nccs1,-5%
17,COc1cc(OC)c(C2CC(=O)N3CN(c4ccccc4C)CSC3=C2C#N)cc1OC (stereo unspecified),30.5%
18,Nn1c(COc2ccc(Cl)cc2)n[nH]c1=S,12%
19,O=C(CN1CCN(Cc2ccccc2)CC1)N1CCCCCC1,60.7% (active)
20,O=C(CN1c2cccc3cccc(c23)S1(=O)=O)N1CCOCC1,1%
21,CC(C)CC(=O)N1CCN(Cc2ccc3c(c2)OCO3)CC1,3.6%
22,O=C1CCCC/C1=C/Nc1ccc2c(c1)OCO2,-14.5%

row,SMILES,inhibition
1,CNS(=O)(=O)c1cnccc1N1CCN(C)CC1,9.4%
2,Cc1nc(NC(=O)c2ccccc2)sc1-c1csc(Nc2ccc(Cl)cc2)n1,53.1% (active)
3,CC1CC(C)(C)NC(=S)N1CCCC(=O)N1CCN(c2ccccc2F)CC1 (stereo unspecified),-3.8%
4,Oc1c(CN2CCOCC2)ccc2ccccc12,50.8% (active)
5,Cc1c(N=C2C(=O)Nc3ccccc32)c(=O)n(-c2ccccc2)n1C,0.4%
6,CCCCNC(=O)c1sc(=S)n2c1[nH]c(=O)c1ccccc12,16.1%
7,O=[N+]([O-])c1ccc2c(c1Nc1ccccc1)=NC1(CCCCC1)N=2,46.2%
8,Cc1ccc(OCC(O)Cn2c(=N)n(CCN3CCOCC3)c3ccccc32)cc1 (stereo unspecified),-3.6%
9,CCOC(=O)c1cc2n(c1/N=C/N(C)C)-c1ccccc1C2=O,55.7% (active)
10,CCOC(=O)N1CCN(Cc2ccc(O)c3ncccc23)CC1,59.9% (active)
11,COC(=O)c1cccc(NC(=O)CCc2cc(OC)c(OC)c(OC)c2)c1,-5.4%
12,Nc1ccn(Cc2ccc(F)cc2)n1,-1.5%
13,N#CCCn1cc(/C=N/NC(N)=S)c(-c2ccc(-c3ccccc3)cc2)n1,21.7%
14,CN(C(=O)CS(=O)(=O)c1cn(CC(=O)N2CCOCC2)c2ccccc12)c1ccccc1,-4.3%
15,O=c1cc(-c2ccc(O)c(O)c2)oc2cc(O)c(C3OC(CO)C(O)C(O)C3O)c(O)c12 (stereo unspecified),45.4%
16,O=[N+]([O-])c1cc([N+](=O)[O-])c2c(=Nc3ccccc3)n(-c3ccccc3)n(O)c2c1,10.6%
17,COc1ccc(N2CCC(CNC(=O)Nc3ccc(Cl)cc3)C2)cc1 (stereo unspecified),37%
18,O=C1Nc2ccc([N+](=O)[O-])cc2C1=Nc1cccc(CO)c1,56.8% (active)
19,CCCn1nnnc1NC(=O)c1cc(Br)ccc1OC,0.2%
20,COc1ccc(-c2csc(NC(=O)C3CC(=O)N(c4ccc5c(c4)OCCO5)C3)n2)cc1 (stereo unspecified),5.8%
21,CN(Cc1nc2ccccc2c(=O)[nH]1)CC(O)COCc1ccco1 (stereo unspecified),11.4%
22,COc1ccc(N/C=C2\CCOC2=O)cc1,-13%
